The source of these data is PubChem BioAssay (NCI).

Compounds without any hit were thinned out: in the full panel of roughly 79,000, 15% have a hit. Values without a mark were called inactive. Cut-off read from the data, not from the text of the source: active = growth inhibition above about 70%; inactive = the rest.

This test can be described thus: NCI Yeast Anticancer Drug Screen. Data for the cln2 rad14 strain (AID 165).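 Note: 0% = growth equal to vehicle treated cultures.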 The following applies: S. cerevisiae cln2 rad14 strain, at 50.0 µM, stronger effect = higher value. As for the experimental part:
Growth inhibition of yeast strains with defined genetic alterations is measured as a screen for potential anti-cancer activity. Selected strains with alterations in DNA damage repair or cell cycle control were exposed to compounds and growth inhibition was measured relative to vehicle treated controls. The strain used in this assay is cln2 rad14
Regarding `C/C(=N\NC(=O)c1ccncc1)c1ccc(Cl)cc1Cl`, the growth inhibition was 1.95%.

As to `CC1=NN(c2ccccc2)C(=O)C1=C1SCCCS1`, the growth inhibition is 16.4%.

As for `CSc1ccc(C(=O)c2ccc(SC)cc2)cc1`, the growth inhibition is -12.8%.

Regarding `Cc1ccc(OCc2ccccc2)n[n+]1[O-]`, the growth inhibition was -9.85%. `COc1ccc([N+](=O)[O-])c(OC)c1`: the growth inhibition is 17.2%.

For the compound `CCOc1nc(N)nc(C)c1N=Nc1ccc(O)cc1`, the growth inhibition is -43%. In the case of `CSC(=S)Nc1nc2ccc(Cl)cc2s1`, the growth inhibition was 3.15%. For the compound `CCOC(=O)CCc1c[nH]c2ccccc12`, the growth inhibition was -9.85%. In the case of `CCOC(=O)C(=O)C(CCc1ccc2ccc3cccc4ccc1c2c34)C(=O)OCC` (stereo not given) it was -21.8%; in that of `Nc1ccc(C(=O)N/C(=C\c2cccc([N+](=O)[O-])c2)c2nc3ccc(Cl)cc3[nH]2)cc1`, -17.9%; in that of `CCCCNC(=O)C(C)S(=O)(=O)c1ccc(C)cc1` (stereo not given), -21.7%. As for `CC(=O)NNc1nc(C)c(C(/C=C/c2ccc(/C=C/C(=N\NC(=O)c3ccncc3)c3sc(NNC(C)=O)nc3C)cc2)=N/NC(=O)c2ccncc2)s1`, the growth inhibition was 12.7%.

As to `CCOc1ccc(C(=O)OC(C)C)cc1`, the growth inhibition is 2.7%. As to `O=C(O)CNC(=O)CNC(=O)CNC(=O)CNC(=O)CNC(=O)OCc1ccccc1`, the growth inhibition is 28.1%. Take `O=C(Nc1ccccc1)c1cccc(F)c1`: the growth inhibition is 9.1%. Take `O=C1c2ccccc2C(=O)N1/N=C\c1ccc(O)cc1`: the growth inhibition was 12.9%. On to `N/N=C/c1ccc2ccccc2n1`, for which the growth inhibition was -1.75%.

Turning to `Cc1cc(=NO)cc(C)n1O`, the growth inhibition is -3.3%.

In the case of `CCCCC(=O)N/N=C/c1c[nH]c2ccc(Br)cc12`, the growth inhibition is 0.85%. Turning to `CCn1c(O)c(C=Nc2ccccc2)s/c1=N/Nc1nc(C)cs1`, the growth inhibition is -14.1%.

For the compound `C=C1C(=O)OC2C=C(C)C3C(OC(=O)c4ccccc4)CC(C)(O)C3CC12` (stereo not given), the growth inhibition was 16.6%. As to `O=c1[nH]c2ccccc2nc1/C=C(\O)c1ccc([N+](=O)[O-])cc1`, the growth inhibition is 25.7%. In the case of `CCOc1nc(OCC)c2cnn(C)c2n1`, the growth inhibition is -28.8%. For the compound `CCCOC(C)OCCC#CCC(C)OC(=O)CC(Cl)(Cl)Cl` (stereo not given), the growth inhibition was -5.35%. In the case of `Cc1cc(N=Nc2ccccc2)c2cccnc2c1N` it was 11.6%. For the compound `COc1cc(/C=C2/C(=O)N(C(=O)c3ccc(Cl)cc3)N=C2C)cc(OC)c1OC`, the growth inhibition was -48.1%. On to `O=C(OC(=O)c1ccc(Cl)cc1)c1ccc(Cl)cc1`, for which the growth inhibition was -8.15%. In the case of `COc1ccc(C(CC(=O)c2ccccc2)C(=O)c2ccc3c(c2)OCO3)cc1` (stereo not given) it was -12.7%; in that of `CC(=O)N=Cc1ccccc1O`, -77.7%; in that of `Cc1cc(C)n(-c2ccc(Cl)nn2)n1`, -27.6%. As to `CC(=O)Nc1nc(C)c(CC/C=C/c2ccc([N+](=O)[O-])cc2)c(=O)[nH]1`, the growth inhibition is 2.95%. Turning to `COc1cc(-c2ccccc2)c(OC)cc1CCl`, the growth inhibition was 6%. `O=C(NCCO)c1ccc(Cl)cc1`: the growth inhibition was 19.1%. Take `Cc1ccc(C(=O)c2cc3c([nH]c4ccccc43)c(C)c2C(=O)O)cc1`: the growth inhibition is 28.6%. On to `COC(=O)NC(C(F)(F)F)(C(F)(F)F)P1(=O)OCCCO1`, for which the growth inhibition was 43%. For the compound `Clc1ccc2c(c1)N(C1CCCN(Cc3ccccc3)C1)c1ccccc1S2` (stereo not given), the growth inhibition is 25.8%.

For `COc1ccc(C(=O)/C=C/c2c[nH]c3ccccc23)c(O)c1`, the growth inhibition is -43.2%. As to `CC(=O)Nc1nc(C)c(CC/C=C/c2ccc([N+](=O)[O-])cc2)c(Cl)n1`, the growth inhibition was -6.35%.

As for `COC(=O)CC(=O)/C(=C/C(C/C=C(\C(=O)CC(=O)OC)C(=O)OC)OC)C(=O)OC` (stereo not given), the growth inhibition is 18.8%.

In the case of `CC1(C)C2CC=C(CCO)C1C2` (stereo not given), the growth inhibition is -20.6%.
